Bioassay records: PubChem BioAssay, several laboratories
Hits are enriched below; roughly 32% of the tested compounds scored in any of these assays.
CYP2C9 inhib: blocks human cytochrome P450 2C9. P11712. CYP2C9 Supersomes, luciferin-H conversion, luminescence. inhibition, % at 5 µM. 96,000 compounds, 20% hits. AID 777;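 active = blocking of liver enzyme CYP2C9 beyond about 50% at 5 µM, limit read from the data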
CYP2C19 inh: blocks human cytochrome P450 2C19. P33261. CYP2C19 Supersomes, luciferin-H EGE luminescence, 30 min. inhibition, % at 5 µM. 96,000 compounds, 21% hits;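 active = CYP2C19 inhibition above a set limit at 5 µM in the primary screen, cut at about 50% in these data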;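 also: plate controls were negative control wells for no effect and 2.5 mM tranylcypromine positive control for full effect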
Target sequence (P33261 whole entry, looked up): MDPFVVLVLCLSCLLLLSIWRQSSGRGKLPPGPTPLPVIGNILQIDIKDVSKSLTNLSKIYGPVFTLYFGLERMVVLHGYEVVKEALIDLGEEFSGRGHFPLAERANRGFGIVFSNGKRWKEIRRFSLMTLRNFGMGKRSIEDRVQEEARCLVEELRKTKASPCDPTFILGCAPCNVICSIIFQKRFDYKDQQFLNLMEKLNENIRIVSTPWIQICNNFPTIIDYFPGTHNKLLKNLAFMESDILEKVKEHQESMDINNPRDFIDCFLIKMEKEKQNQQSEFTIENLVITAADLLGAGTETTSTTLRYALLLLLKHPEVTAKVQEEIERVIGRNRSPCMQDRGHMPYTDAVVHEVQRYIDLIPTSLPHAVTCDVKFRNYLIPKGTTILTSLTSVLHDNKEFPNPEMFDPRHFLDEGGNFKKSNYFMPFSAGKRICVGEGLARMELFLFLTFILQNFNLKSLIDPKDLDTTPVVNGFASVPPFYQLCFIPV
PostGolgi ctrl: inhibits growth of the yeast control strain; efflux-deficient yeast background strain, growth absorbance A615, 16 h; inhibition, % at 10 µM; 98,000 compounds, 5% hits
CYP2C19 activ: cytochrome P450 2C19 (human) activation; P33261; activation factor at 5 µM; AID 1025; recombinant CYP2C19, luciferin-H EGE luminescence; active compounds read high; 0 = fully inhibited enzyme, 1 = untreated enzyme; 96,000 tested, under 10 active;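 active = activation factor of at least 2 at 5 µM in the primary screen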;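 also: 0 = wells with 2.5 mM tranylcypromine and 1 = vehicle-only wells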
PostGolgi yeast: growth inhibition of a yeast mutant, post-Golgi transport screen; post-Golgi transport phenotypic cell assay; inhibition, % at 10 µM; 98,000 compounds, 0.9% hits; AID 739;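 also: yeast cells grown in 1536-well plates; yeast grown about 18 h at 30C before absorbance read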
CYP2C9 act: activators of human CYP2C9. P11712. recombinant CYP2C9, luciferin-H conversion, luminescence; active compounds read high; factor 1 = untreated enzyme, 0 = blocked. activation factor at 5 µM. 96,000 compounds, 1.4% hits. AID 1024;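 active = activation factor of 2 or more for CYP2C9 at a 5 µM dose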;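 also: 0 = sulfaphenazole-blocked wells and 1 = vehicle-only wells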
An asterisk follows results filed as active. Rule as the data show it, unless noted: active = inhibition above about 30%; inactive = the rest.

COC(=O)c1ccc(Sc2nnnn2-c2ccccc2)c([N+](=O)[O-])c1 was read as CYP2C9 inhib -7, CYP2C19 inh 66*, PostGolgi ctrl 24, CYP2C19 activ 0.3, PostGolgi yeast 8 and CYP2C9 act 1.1.
CCn1c(N)c(C(=O)NC)sc1=S was read as CYP2C9 inhib 50*, CYP2C19 inh 52*, PostGolgi ctrl 1, CYP2C19 activ 0.5, PostGolgi yeast 1 and CYP2C9 act 0.5.
Screening COc1ccc(C)cc1NC(=O)C1CCCN(S(=O)(=O)c2cnc[nH]2)C1 (configuration not stated) returned CYP2C9 inhib 62*, CYP2C19 inh 64*, PostGolgi ctrl 5, CYP2C19 activ 0.4, PostGolgi yeast -6 and CYP2C9 act 0.4.
For COC(=O)Nc1sc2c(c1C(N)=O)CCCCCC2 the results were CYP2C9 inhib -8, CYP2C19 inh 55*, PostGolgi ctrl 6, CYP2C19 activ 0.5, PostGolgi yeast 1 and CYP2C9 act 1.1.
OCc1nc2ccccc2n1CC(O)Cn1ccc2ccccc21 (configuration not stated) was read as CYP2C9 inhib 84*, CYP2C19 inh 90*, PostGolgi ctrl 5, CYP2C19 activ 0.1, PostGolgi yeast -5 and CYP2C9 act 0.2.
Screening CCOc1ccccc1NC(=O)N1CCCC1C(=O)Nc1ccc(NC(C)=O)cc1 (configuration not stated) returned CYP2C9 inhib 21, CYP2C19 inh 7, PostGolgi ctrl 6, CYP2C19 activ 0.9, PostGolgi yeast 19 and CYP2C9 act 0.8.
`O=C(NCc1ccco1)c1ccccc1NC(=O)C1CC(=O)N(c2ccc(Cl)cc2)C1` (configuration not stated) gave CYP2C9 inhib 68*, CYP2C19 inh 53*, PostGolgi ctrl 11, CYP2C19 activ 0.5, PostGolgi yeast -2 and CYP2C9 act 0.3.
`COc1cc(NC(=S)N2CCN(C(c3ccccc3)c3ccccc3)CC2)cc(OC)c1` gave CYP2C9 inhib 38, CYP2C19 inh 32, PostGolgi ctrl 11, CYP2C19 activ 0.7, PostGolgi yeast 0 and CYP2C9 act 0.6.
For CN(C)c1cccc(C(=O)OCC(=O)NCc2ccco2)c1 the results were PostGolgi ctrl 6 and PostGolgi yeast 1.
For CCOC(=O)C1=C(C)Nc2ncnn2C1c1cc(Br)ccc1F (configuration not stated) the results were CYP2C9 inhib 42, CYP2C19 inh 40, PostGolgi ctrl 7, CYP2C19 activ 0.6, PostGolgi yeast -7 and CYP2C9 act 0.6.
`CS(=O)(=O)Nc1ccc(C(=O)NCc2ccco2)cc1` gave CYP2C9 inhib 4, CYP2C19 inh -15, PostGolgi ctrl 15, CYP2C19 activ 1.1, PostGolgi yeast -7 and CYP2C9 act 1.
CC(=O)N(C(C)=O)c1c(C#N)c(C)n(-c2ccccc2)c1C(=O)c1ccccc1 was read as CYP2C9 inhib 9, CYP2C19 inh 71*, PostGolgi ctrl -2, CYP2C19 activ 0.3, PostGolgi yeast 4 and CYP2C9 act 0.9.
`COc1cccc(N2CCN(C(=S)Nc3cccc(C)c3)CC2)c1` gave CYP2C9 inhib 26, CYP2C19 inh 10, PostGolgi ctrl 14, CYP2C19 activ 0.9, PostGolgi yeast 1 and CYP2C9 act 0.7.
COc1ccc(-c2cc(C(=O)N3CCN(Cc4ccccc4)CC3)no2)cc1OC was read as CYP2C9 inhib 25, CYP2C19 inh 11, PostGolgi ctrl 17, CYP2C19 activ 0.9, PostGolgi yeast -2 and CYP2C9 act 0.8.
CC(C)C(NC(=O)CN1C(=O)c2ccccc2S1(=O)=O)C(C)C was read as CYP2C9 inhib -4, CYP2C19 inh 36, PostGolgi ctrl 31*, CYP2C19 activ 0.6, PostGolgi yeast -2 and CYP2C9 act 1.
Screening CC(C)NC(=O)CC(=O)N/N=C/c1ccc(F)cc1 returned CYP2C9 inhib 22, CYP2C19 inh 1, PostGolgi ctrl -1, CYP2C19 activ 1, PostGolgi yeast 7 and CYP2C9 act 0.8.
CC(Oc1ccc(Cl)cc1Cl)C(=O)Nc1ncccn1 (configuration not stated) was read as CYP2C9 inhib 19, CYP2C19 inh 69*, CYP2C19 activ 0.3 and CYP2C9 act 0.8.
CSc1cccc(NS(=O)(=O)c2ccccc2)c1 was read as CYP2C9 inhib 66*, CYP2C19 inh 30, PostGolgi ctrl 2, CYP2C19 activ 0.7, PostGolgi yeast 0 and CYP2C9 act 0.3.
Screening COc1ccc(CCNC2CCN(C)CC2)cc1OC returned CYP2C9 inhib 74*, CYP2C19 inh 10, PostGolgi ctrl 8, CYP2C19 activ 0.9, PostGolgi yeast 1 and CYP2C9 act 0.3.
For CCOc1ccc2nc(NC(=O)CCn3cccc3)sc2c1 the results were CYP2C9 inhib 15, CYP2C19 inh -9, PostGolgi ctrl -5, CYP2C19 activ 1.1, PostGolgi yeast 7 and CYP2C9 act 0.8.
`CC1(c2ccccc2)NC(=O)N(CC(=O)N2CCOCC2)C1=O` (configuration not stated) gave CYP2C9 inhib -1, CYP2C19 inh 13, PostGolgi ctrl 5, CYP2C19 activ 0.9, PostGolgi yeast 0 and CYP2C9 act 1.
Screening COc1ccc(-c2nc(CNS(=O)(=O)c3ccc(OC)c(OC)c3)cs2)cc1 returned CYP2C9 inhib 55*, CYP2C19 inh 82*, PostGolgi ctrl 12, CYP2C19 activ 0.2, PostGolgi yeast -6 and CYP2C9 act 0.4.
COc1ccc(C2(C(=O)NC3CCCCC3)CCOCC2)cc1OC was read as CYP2C9 inhib 2, CYP2C19 inh 15, PostGolgi ctrl 30, CYP2C19 activ 0.9, PostGolgi yeast 0 and CYP2C9 act 1.
Cn1nccc1C(=O)NC(=S)Nc1sc2c(c1C#N)CCCCC2 was read as CYP2C9 inhib -3, CYP2C19 inh -9, PostGolgi ctrl -5, CYP2C19 activ 1.1, PostGolgi yeast 10 and CYP2C9 act 1.
`CC(=O)N(CCC1(C(C)C)CCOC(C)(C)C1)Cc1ccco1` (configuration not stated) gave CYP2C9 inhib -19, CYP2C19 inh -6, PostGolgi ctrl 6, CYP2C19 activ 1.1, PostGolgi yeast 8 and CYP2C9 act 1.2.
Screening COc1ccccc1NC(=O)N1CCCC1C(=O)NC12CC3CC(CC(C3)C1)C2 (configuration not stated) returned CYP2C9 inhib -14, CYP2C19 inh 10, PostGolgi ctrl 8, CYP2C19 activ 0.9, PostGolgi yeast -4 and CYP2C9 act 1.1.
Screening CC(=O)Nc1ccc(S(=O)(=O)Nc2nc(CN3CCOCC3)nc3sc4c(c23)CCCC4)cc1 returned CYP2C9 inhib 53*, CYP2C19 inh -11, PostGolgi ctrl 11, CYP2C19 activ 1.1, PostGolgi yeast -6 and CYP2C9 act 0.5.
`O=C(c1cccc2c1-c1ccccc1/C2=N/O)N1CCCCC1` gave CYP2C9 inhib 50, CYP2C19 inh 51*, CYP2C19 activ 0.5 and CYP2C9 act 0.5.
O=C(CSc1nccn1-c1ncc(C(F)(F)F)cc1Cl)c1ccc(Br)cc1 was read as CYP2C9 inhib 62*, CYP2C19 inh 93*, PostGolgi ctrl 13, CYP2C19 activ 0.1, PostGolgi yeast -7 and CYP2C9 act 0.4.
